PubChem BioAssay
Where “and” joins values, the source holds several entries; their conditions need not be identical. Equal entries are not always repeated. Calls of active or inactive are those of the source.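 Rule for the calls: active = at least 20% inhibition of 6-phosphogluconate dehydrogenase activity; inactive = the rest.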 Where a SMILES comes first, the peptide text is derived from it. Bridges are numbered along the chain shown (N, C = ends). [ ]: non-standard residue; d: D form. The star is where a group is joined. ξ: configuration not given here. ξDab(CH2SO3H) = NC(CCNCS(=O)(=O)O)C(=O)O; Octanoyl(6-Me) = CCC(C)CCCCC(=O)*; Dab = NCC[CH](N)C(=O)O

Biological target: 6-phosphogluconate dehydrogenase, decarboxylating (Homo sapiens) (UniProt P52209)
Sequence (P52209 whole entry, looked up): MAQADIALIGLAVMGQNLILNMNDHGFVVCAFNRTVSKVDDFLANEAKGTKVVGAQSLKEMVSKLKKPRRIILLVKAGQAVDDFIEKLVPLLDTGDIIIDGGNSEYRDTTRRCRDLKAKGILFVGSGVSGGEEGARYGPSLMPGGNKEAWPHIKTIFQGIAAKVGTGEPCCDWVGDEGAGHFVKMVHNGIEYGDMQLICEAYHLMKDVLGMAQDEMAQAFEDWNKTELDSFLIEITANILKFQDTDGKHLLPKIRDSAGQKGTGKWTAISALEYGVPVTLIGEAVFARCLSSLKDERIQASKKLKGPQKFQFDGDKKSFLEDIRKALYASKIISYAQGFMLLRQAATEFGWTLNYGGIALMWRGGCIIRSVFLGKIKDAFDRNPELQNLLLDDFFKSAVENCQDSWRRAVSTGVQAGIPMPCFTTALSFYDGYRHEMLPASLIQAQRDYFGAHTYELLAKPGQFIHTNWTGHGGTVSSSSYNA
Experiment: inhibition of human phosphogluconate dehydrogenase – biochemical, recombinant enzyme, NADPH absorbance, primary screen (AID 1159550)
Settings: recombinant 6PGD, NADPH absorbance 341 nm; at 10 µM; hits give high values

inhibition, inactive:
CC12CCC3c4ccc(O)cc4CCC3C1CCC2OC(=O)CCC1CCCC1 (stereo not drawn) -3.96%, O=C(O)C=CC=Cc1ccccc1 8.52%, CCC(C)CCCCC(=O)NC(CCNCS(=O)(=O)O)C(=O)NC(C(=O)NC(CCNCS(=O)(=O)O)C(=O)NC1CCNC(=O)C(C(C)O)NC(=O)C(CCNCS(=O)(=O)O)NC(=O)C(CCNCS(=O)(=O)O)NC(=O)C(CC(C)C)NC(=O)C(CC(C)C)NC(=O)C(CCNCS(=O)(=O)O)NC1=O)C(C)O (stereo not drawn) ({Octanoyl(6-Me)}-[ξDab(CH2SO3H)]T[ξDab(CH2SO3H)][Dab][ξDab(CH2SO3H)]LL[ξDab(CH2SO3H)][ξDab(CH2SO3H)]T; lactam 4-C; configuration not given here) 17.5%, COC(=O)C[C@H]1C(C)(C)[C@H](O)[C@@H]2CC3=C4CC(O)O[C@@H](c5ccoc5)[C@@]4(C)CCC3[C@]1(C)C2=O (stereo partly drawn) -7.8%, CCCCCCCCCCCCC(C(=O)O)C(C)C(=O)O (stereo not drawn) -10.3%, Oc1ccc2c(c1)OC(c1ccc(O)c(O)c1)C(O)C2 (stereo not drawn) 6.96%, CC(C)CCC[C@@H](C)[C@H]1CC[C@H]2[C@@H]3CC[C@H]4CC(=O)CC[C@]4(C)[C@H]3CC[C@]12C -4.87% and 3.54%, CC1(C)C(=O)CC[C@@]2(C)C1C[C@@H](O)[C@@]1(C)C3=CC(=O)O[C@@H](c4ccoc4)[C@]3(C)CCC21 (stereo partly drawn) -10.8%, CC(C)C1COc2cc3oc(=O)ccc3cc2O1 (stereo not drawn) 3.83%, O=C/C=C/c1ccc(O)cc1 1.58%, C[C@H](N)CO -0.518%, CC1(C)S[C@H]2[C@@H](NC(=O)[C@H](NC(=O)N3CCNC3=O)c3ccccc3)C(=O)N2[C@@H]1C(=O)O 10.5%, C[C@]12CC[C@@H](O)C[C@H]1CC[C@@H]1[C@@H]2C(=O)C[C@@]2(C)[C@H]1CC[C@]2(O)C(=O)CO -17%, CC(C)=CCc1c(O)cc(C)oc1=O -5.39%, CN[C@H]1[C@@H](O[C@@H]2[C@@H](O[C@H]3[C@H](O)[C@@H](O)[C@H](N=C(N)N)[C@@H](O)[C@@H]3N=C(N)N)O[C@H](C)[C@@]2(O)C=O)O[C@H](CO)[C@@H](O)[C@@H]1O 6.7%, CC(C)c1ccc2c(c1)CC[C@@]1(C)[C@](C)(C(N)=O)CCC[C@]21C 18%, COc1cc2c(cc1OC)[C@@H]1C(=O)c3c(O)cc4c(c3O[C@@H]1CO2)C=CC(C)(C)O4 12.7%, CC(=O)OC(C)(CCC=C(C)C)C1CC=C(C)CC1 (stereo not drawn) 0.603%, CCN1CC2CCC(OC)C34C2C(O)C2(OCOC25CC(OC)C2CC3(O)C5C2OC)C14 (stereo not drawn) 4.26%, O=C1C[C@@H](c2ccccc2)Oc2cc(O)cc(O)c21 17.2%, CC[C@H](C(=O)[C@@H](C)[C@@H](O)[C@H](C)[C@@H]1O[C@@H]([C@@H](CC)C(=O)O)[C@@H](C)C[C@@H]1C)[C@H]1O[C@]2(C=C[C@@H](O)[C@]3(CC[C@@](C)([C@H]4CC[C@](O)(CC)[C@H](C)O4)O3)O2)[C@H](C)C[C@@H]1C -15.5%, C[C@H]1[C@@H](O)O[C@@H]2OC3(C)CC[C@H]4[C@H](C)CC[C@@H]1[C@@]24OO3 -22.8%, C=C1CCC(=O)C(C)CCC2C1CC2(C)C (stereo not drawn) 14.7%, CC1(C)C(=O)[C@H]2C[C@]3(O)C4=CC(=O)O[C@@H](c5ccoc5)[C@@]4(C)CCC3[C@](C)(C2=O)[C@H]1CC(=O)O (stereo partly drawn) -7.25%, CCCCC(CC)COC(=O)COc1cc(Cl)c(Cl)cc1Cl (stereo not drawn) 4.06%, CC1=CC(=O)C2C(C)(C)CCCC2(C)C1(O)CCc1ccoc1 (stereo not drawn) -22.2%, CC(C)CC(NC(=O)CN)C(=O)NC(Cc1ccccc1)C(=O)O (stereo not drawn) (H-Gly-Leu-Phe-OH; configuration not given here) 6.11%, C[C@@H]1O[C@@H](O[C@H]2[C@H](O[C@H]3CC[C@@]4(C)[C@@H](CC[C@]5(C)[C@@H]4CC=C4[C@@H]6CC(C)(C)CC[C@]6(C(=O)O[C@@H]6O[C@H](CO[C@@H]7O[C@H](CO)[C@@H](O[C@@H]8O[C@@H](C)[C@H](O)[C@@H](O)[C@H]8O)[C@H](O)[C@H]7O)[C@@H](O)[C@H](O)[C@H]6O)CC[C@]45C)[C@]3(C)CO)OC[C@H](O)[C@@H]2O)[C@H](O)[C@H](O)[C@H]1O 5.65%
